This is part of a sample that, as a whole, favours compounds with a hit. Of some 83,000 tested, about 20% had one in any assay.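 Single-concentration screen, 48 h exposure, 96-well plates. Endpoint: percent growth. Below 10 = active.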 Values without a mark were called inactive. Active and inactive are the calls of the source.

What all share (experiment): NCI-60 one-dose screen, 48 h (100 = growth as untreated, 0 = no growth, -100 = all killed)
For test [1], the system named is 786-0 renal. The conditions noted are these: 10 µM unless noted.
Test [2] has as its system DU-145 prostate. The conditions noted are these: 10 µM unless noted.
Test [3] concerns MDA-MB-231 breast. The conditions noted are these: 10 µM unless noted.
Test [4] concerns SF-268 CNS. The following applies: 10 µM unless noted.
Test [5] concerns SF-539 CNS. The following applies: 10 µM unless noted.
Test [6] relates to M14 melanoma. The following applies: 10 µM unless noted.
The subject of test [7] is HCT-15 colon. The following applies: 10 µM.
Test [8] deals with SNB-19 CNS. The following applies: 10 µM unless noted.
The subject of test [9] is UACC-62 melanoma. The conditions noted are these: 10 µM unless noted.
Test [10] relates to SN12C renal. The conditions noted are these: 10 µM unless noted.
Test [11] concerns ACHN renal. The following applies: 10 µM unless noted.
The subject of test [12] is MOLT-4 leukemia. The conditions noted are these: 10 µM.
Test [13] concerns OVCAR-8 ovarian. The following applies: 10 µM unless noted.
Test [14] has as its system SK-OV-3 ovarian. The conditions noted are these: 10 µM unless noted.
Test [15] deals with NCI/ADR-RES ovarian. The conditions noted are these: 10 µM unless noted.
In test [16] the test system is T-47D breast. The following applies: 10 µM unless noted.
Test [17] relates to MDA-MB-435 melanoma. The following applies: 10 µM unless noted.
The test system of test [18] is SW-620 colon. The following applies: 10 µM unless noted.
Test [19] concerns HCT-116 colon. The following applies: 10 µM unless noted.
Test [20] deals with KM12 colon. The following applies: 10 µM unless noted.

Take `O=C(N/N=C/c1ccc([N+](=O)[O-])o1)c1cc([N+](=O)[O-])cc([N+](=O)[O-])c1O`: the growth in [1] is 106%; in [2], 111%; in test [3] it was 93.5%; in test [4], 101%; in test [5], 112%; in [6], 102%. Moreover, the growth was 93.3% in test [7]; 100% in test [8]; 88.9% in test [9]; 96.1% in [10]; 90.6% in test [11]; 62.8% in [12]. The growth in test [13] is 89.8%; in test [14], 101%; in test [15] it was 89.1%; in [16], 93.5%; in test [17], 98.3%; in test [18], 102%. Besides, the growth in test [19] is 92.6%; in [20], 99.7%.
On to `CC[C@@]1(C2O[C@@H](C3O[C@@](O)(CC)[C@H](C)C[C@@H]3C)C[C@@H]2C)CC[C@H]([C@]2(C)CCC3(C[C@H](O)[C@@H](C)[C@@H]([C@H](C)[C@@H](OC)[C@H](C)C(=O)O)O3)O2)O1` (stereo partly drawn), for which the growth in test [2] is 44.9%; in test [4] it was 22.4%; in test [5], 12.6%; in test [7], 11.5%; in test [8], 31.1%; in [10] it was 31%. Moreover, the growth in test [11] was 32%; in [12] it was 30.8%; in test [13], 31%; in test [14] it was 23%; in test [15], 31.1%; in test [16], 30.2%. In addition, the growth in [18] is 11.3%; in [20], 20.6%.
`Oc1ccc(Br)cc1CN1CCN(Cc2ccc(Cl)cc2)CC1`: the growth is 107% in [1]; 88.5% in test [2]; 49.2% in [3]; 64.2% in test [4]; 92.9% in test [5]; 85.9% in test [6]. In addition, the growth in test [7] was 59.7%; in test [8] it was 87.8%; in test [9] it was 50.7%; in [10] it was 89.6%; in test [11] it was 83.3%; in [12], 56.1%. Also, the growth in test [13] is 60.6%; in test [14], 101%; in test [15], 82.2%; in test [16], 65.1%; in test [17], 12.8%; in [18], 73.1%. For the same compound, the growth in test [19] was 22.2%; in test [20] it was 64.9%.
As for `CCC[CH2][Sn]([CH2]CCC)([CH2]CCC)[O]C(=O)c1ccc(Cl)cc1Cl`, the growth in [1] was -91.7% (active); in test [2], -98% (active); in test [3] it was -88.2% (active); in test [4], -95.5% (active); in test [5] it was -91.7% (active); in test [6] it was -85.8% (active). Besides, the growth in test [7] is -82.9% (active); in test [8], -86.3% (active); in test [9], -95.4% (active); in test [10], -83.9% (active); in [11] it was -100% (active); in test [12] it was -16.6% (active). For the same compound, the growth in test [13] was -63.6% (active); in test [14], -96% (active); in test [15] it was -68.6% (active); in test [16], -58.3% (active); in [17] it was -85.4% (active); in [18], -71.7% (active). Further, the figures for the growth in [19] and in [20] were -87.6% (active) and -92.4% (active), respectively.
Take `O=[N+]([O-])c1cc([N+](=O)[O-])c(Cl)c(Cl)c1Cl`: the growth in test [1] is 12.2%; in test [2], -27.2% (active); in [3], 22.3%; in [5], 11.6%; in test [6] it was -8.63% (active); in [7], -49.1% (active). The growth was 73.5% in [8]; 14.6% in [9]; 19.4% in test [10]; -87.1% (active) in [11]; 2.06% (active) in test [12]; -41.1% (active) in test [13]. Moreover, the growth in test [14] is 101%; in test [15], 21.4%; in [16] it was -27.9% (active); in [17] it was 19.3%; in test [19], -53.9% (active); in [20], 37.4%.
For `Oc1c(Br)cc(Br)cc1Br.[Cu+2]`, the growth is 115% in [1]; 108% in [2]; 111% in test [3]; 105% in [4]; 107% in [5]; 103% in [6]. Further, the growth in test [7] was 108%; in [8] it was 118%; in [9] it was 109%; in test [10] it was 110%; in test [11] it was 105%; in [12], 92.1%. In addition, the growth is 103% in [13]; 94.3% in [14]; 105% in test [15]; 119% in test [16]; 105% in [17]; 99.2% in [18]. Further, the growth in test [19] was 98.4%; in [20], 98.1%.
Consider `C=C=[CH][Sn]([c]1ccccc1)([c]1ccccc1)[c]1ccccc1`, for which the growth in [1] was -81.2% (active); in test [2], -91.1% (active); in [3], -53.3% (active); in test [4], -69% (active); in [5], -29.9% (active); in test [6] it was -66.1% (active). For the same compound, the growth in test [7] is -48.6% (active); in test [8], -50% (active); in test [9], -62.3% (active); in test [10], -73.5% (active); in test [11], -49.4% (active); in test [13], -30% (active). Also, the growth is -57.1% (active) in test [14]; -36.7% (active) in [16]; -59.5% (active) in test [17]; -74.8% (active) in [18]; -97.4% (active) in test [19]; -84.8% (active) in test [20].
Regarding `CC(C)OC(=S)[S-].[Au+].c1ccc([PH+](c2ccccc2)c2ccccc2)cc1`, the growth in [1] is 2.78% (active); in test [2], 50%; in [3], -14.3% (active); in test [4], 18.2%; in test [5], 7.83% (active); in test [6] it was 11.5%. In addition, the growth in [7] is -14.2% (active); in test [8], 25.1%; in test [9], 0.794% (active); in [10], 16.7%; in [11], 0.723% (active); in test [12] it was 10.9%. Moreover, the growth was 27.2% in test [13]; 67.6% in [15]; 30.3% in test [17]; -59.2% (active) in test [18]; 13.9% in test [19]; 69.4% in [20].
`COc1c(O)c2c3c(c1OC)-c1ccccc1CC3N(C)CC2` (stereo not drawn): the growth in [1] is 100%; in [2], 116%; in test [3], 96.3%; in test [4], 101%; in test [5] it was 107%; in test [6], 93.3%. Besides, the growth in test [7] is 105%; in test [8], 102%; in test [9], 94.9%; in test [10], 99.9%; in test [11], 105%; in test [12], 83.6%. The growth was 110% in test [13]; 94.2% in test [14]; 99.7% in test [15]; 100% in test [16]; 104% in test [17]; 117% in test [18]. In addition, the growth in test [19] is 95.7%; in test [20] it was 100%.

Source of the values: PubChem BioAssay (NCI).
